According to article PMC4336329 (PLoS ONE, 2015):
The campaign covered roughly 310,000 compounds. About 14,000 (4.5%) showed an effect of 50% or more. Effects have a minus sign here. For the sample, strong results were picked, then their nearest neighbours and some compounds at random.

target: human ether-à-go-go-related gene (hERG) potassium channel (human, UniProt Q12809); test: primary screen, population patch clamp on CHO cells stably expressing hERG; higher = less effect of the substance
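Also: peak tail current of the secondary pulse compared with the same well before compound.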

Chain of human ether-à-go-go-related gene (hERG) potassium channel (Q12809 whole entry, looked up): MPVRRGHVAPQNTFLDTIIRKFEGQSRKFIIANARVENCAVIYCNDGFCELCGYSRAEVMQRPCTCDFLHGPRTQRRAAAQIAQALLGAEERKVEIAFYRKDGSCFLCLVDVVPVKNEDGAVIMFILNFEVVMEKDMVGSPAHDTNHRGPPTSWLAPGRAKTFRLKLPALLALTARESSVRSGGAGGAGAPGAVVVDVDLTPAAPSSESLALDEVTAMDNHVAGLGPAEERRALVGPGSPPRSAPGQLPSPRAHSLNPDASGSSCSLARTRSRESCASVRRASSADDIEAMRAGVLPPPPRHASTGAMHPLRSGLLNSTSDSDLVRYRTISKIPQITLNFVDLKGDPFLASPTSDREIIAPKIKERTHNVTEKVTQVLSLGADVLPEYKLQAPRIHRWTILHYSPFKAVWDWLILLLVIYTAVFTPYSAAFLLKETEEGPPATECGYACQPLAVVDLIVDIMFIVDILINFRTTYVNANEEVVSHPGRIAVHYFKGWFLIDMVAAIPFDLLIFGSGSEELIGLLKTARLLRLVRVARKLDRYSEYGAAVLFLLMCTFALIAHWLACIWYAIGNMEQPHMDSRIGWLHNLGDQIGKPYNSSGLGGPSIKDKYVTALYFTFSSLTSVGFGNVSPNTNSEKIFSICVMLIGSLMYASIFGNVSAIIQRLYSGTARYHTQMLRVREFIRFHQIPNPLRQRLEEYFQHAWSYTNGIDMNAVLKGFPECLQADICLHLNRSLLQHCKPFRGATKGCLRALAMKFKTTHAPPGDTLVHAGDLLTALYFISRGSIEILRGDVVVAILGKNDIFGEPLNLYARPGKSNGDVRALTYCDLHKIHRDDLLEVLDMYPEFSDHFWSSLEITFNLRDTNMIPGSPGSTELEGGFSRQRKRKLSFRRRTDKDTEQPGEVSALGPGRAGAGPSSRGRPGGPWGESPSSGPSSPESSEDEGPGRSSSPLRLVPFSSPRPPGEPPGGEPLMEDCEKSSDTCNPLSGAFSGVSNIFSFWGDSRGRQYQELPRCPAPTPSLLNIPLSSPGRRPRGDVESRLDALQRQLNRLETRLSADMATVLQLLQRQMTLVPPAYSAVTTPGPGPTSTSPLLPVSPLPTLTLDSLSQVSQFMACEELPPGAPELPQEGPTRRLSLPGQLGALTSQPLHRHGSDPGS

Row | Structure (SMILES) | hERG current change (%, negative = inhibition) at 10uM
1 | Cc1c(Cc2ccccc2)c(=O)oc2c(C)c(OCc3nn[nH]n3)ccc12 | 11.3%
2 | CN(CC(=O)Nc1ccc(Cl)cc1)CC(=O)Nc1cccc2ccccc12 | -2.26%
3 | O=C(Nc1ccc(Cl)cn1)C1CCN(c2ncnc3c2nc2n3CCCCC2)CC1 | -38.8%
4 | Clc1cccc(C2Nc3cccc4cccc(c34)N2)c1Cl | 16.2%
5 | CSc1ccc(CN(C)C(=O)C2CCN(C(=O)Nc3ccccc3)CC2)cc1 | -67.4%
6 | CCOC(=O)N1CCN(c2ccnc3cc(Cl)ccc23)CC1 | -66%
7 | O=C(NCCN1C(=O)S/C(=C\c2ccc(Cl)c(Cl)c2)C1=O)C1COc2ccccc2O1 (stereo not drawn) | -9.28%
8 | N=c1c2c(ncn1Cc1ccco1)Oc1c(ccc3ccccc13)C2c1ccccc1 (stereo not drawn) | -26.5%
9 | O=S(=O)(Nc1cccc(-c2cn3cccnc3n2)c1)c1ccc(Cl)cc1 | 16.4%
10 | Cn1c(=O)c2c(nc(CN3CCN(c4ccccc4)CC3)n2CCN2CCOCC2)n(C)c1=O | -21.7%
11 | O=c1[nH]c(=O)n(CCc2ccccc2)c(O)c1C=NC1CC1 | 3.17%
12 | Cc1ccc2[nH]c3c(=O)n(CCC4=CCCCC4)cnc3c2c1 | 4.95%
13 | Cc1ccc(S(=O)(=O)NC2=C(N3CCN(Cc4ccccc4)CC3)C(=O)c3ccccc3C2=O)cc1 | -16.5%
14 | COc1ccc(CCC(=O)NCC(c2ccco2)N2CCc3ccccc32)cc1 (stereo not drawn) | -44.2%
15 | CN(C)c1cccc(N=C2C=C(N3CCOCC3)CC(C)(C)C2)c1 | -60.5%
16 | Brc1cnc(N2CCCCC2)nc1N1CCOCC1 | -6.45%
17 | CCOc1nc(Nc2ccc(OC)cc2)nc(N2CCOCC2)n1 | -4.52%
18 | O=C(CN1CCC(Cc2ccccc2)CC1)N1CCc2ccccc2C1 | -69.3%
19 | CN=C1c2c(-c3ccccc3)c3cc(OC)ccc3n2CCN1C.Cl | -62.6%
20 | COc1ccc(C)cc1NC(=O)c1ccc(NC(=O)CC2SC(N3CCCC3)=NC2=O)cc1 (stereo not drawn) | 18.2%
21 | CN1CCN(CCCOc2ccc(-c3ccccc3)cc2)CC1.Cl | -69.1%
22 | COc1ccccc1CNC(=O)COC(=O)Cc1ccc(F)cc1 | 8.81%
23 | Cc1cc(-c2nnco2)c(C)n1-c1ccccc1 | -1.71%
24 | Cc1ccc2nc(N(CCN(C)C)C(=O)C3=COCCO3)sc2c1.Cl | -44.1%

Row | Structure (SMILES) | hERG current change (%, negative = inhibition) at 10uM
25 | CCCCn1c2c(c(=O)n(C)c1=O)C(CC(=O)OCC(=O)Nc1cccc(C(F)(F)F)c1)C(=O)N2 (stereo not drawn) | -5.56%
26 | Nc1c(N(Cc2ccco2)C(=O)COc2ccccc2F)c(=O)[nH]c(=O)n1Cc1ccccc1 | 0.883%
27 | O=C(N[C@H]1CCC(=O)N(CCSc2ccc(Br)cc2)CC1)OCc1ccccc1 | -29.2%
28 | Cc1nc2c3cc(Cl)ccc3n(CCN3CCOCC3)c2s1 | -52.2%
29 | Cc1nc2ccccc2c(=O)n1NC(=O)c1cncc(Br)c1 | 14.9%
30 | O=C1NCC(COc2cccc3ccccc23)O1 (stereo not drawn) | 13.3%
31 | CCc1ccc2[nH]c(=O)c(CN(CCCN3CCOCC3)C(=O)Nc3cccc(Cl)c3)cc2c1 | -54.1%
32 | CN(C)CCN(C(=O)c1ccc2ccccc2c1)c1nc2ccc(Br)cc2s1.Cl | 13.2%
33 | CCOc1ccccc1NC(=O)Cc1cccs1 | 3.18%
34 | CCOC(=O)c1c(NC(=O)CC2Nc3ccccc3NC2=O)sc(C)c1C (stereo not drawn) | 10.6%
35 | CCOC(=O)c1c(NC(=S)Nc2ccc(OCC)cc2)sc2c1CCN(C)C2 | -70.4%
36 | CN1CCN(c2nc(-c3ccc(Cl)c(Cl)c3)nc3ccccc23)CC1 | 6.63%
37 | Cc1ccccc1OCC(O)Cn1c2ccccc2c2ccccc21 (stereo not drawn) | 2.67%
38 | CC1CCCCN1C(=S)NC(=O)c1cc(Br)ccc1Cl (stereo not drawn) | 4.09%
39 | COc1ccc(NC(=O)CC2C(=O)N(c3ccccc3)C(=O)N2CCc2cccs2)cc1 (stereo not drawn) | -32.9%
40 | CC(Cc1n[nH]c(=S)n1N)c1ccccc1 (stereo not drawn) | 19.8%
41 | COc1ccc(CNC(=O)CN(Cc2ccc(OC)cc2)C(=O)c2csnn2)cc1 | -57.5%
42 | CC(=O)N1CCC(N(CCN2CCOCC2)C(=S)Nc2cccc(C)c2)CC1 | 0.988%
43 | Cc1ccc(Cn2nnnc2CN2CCC(O)(c3ccccc3F)CC2)cc1 | -21.5%
44 | O=C(OC(C(=O)NCc1ccco1)c1ccc(Cl)cc1)c1cccs1 (stereo not drawn) | 17.6%
45 | O=C(CNS(=O)(=O)c1ccc(F)cc1)N1CCN(c2ccc(F)cc2)CC1 | -51.7%
46 | O=C(c1ccc(OC2CCN(Cc3ccccc3OC(F)F)CC2)cc1)N1CCCC1 | -3.42%
47 | O=C(NCCc1ccco1)C(=O)NCC1OCCCN1S(=O)(=O)c1ccccc1 (stereo not drawn) | -1.76%
48 | CCN(CC(=O)NC(C)(C)C)C(=O)C(c1ccccc1)c1ccccc1 | 23.5%
